{"source": "PubChem BioAssay (Tox21)", "note": "Inconclusive results are not listed. A number with no mark means an inactive call. Calls of active or inactive are those of the source. The call rests on the fitted dose curve; in most records, active means well fitted cell-killing curve with a large enough effect in the repeat runs; inconclusive means weak or mixed curves, or effect the other way; inactive means flat fitted curve, though single readings scatter. On the % scale 0 is the no-effect control and ±100 the full control effect; potency means the concentration at half of the fitted maximal effect.", "data": [{"experiment": "qHTS assay to identify small molecule antagonists of the estrogen receptor alpha (ER-alpha) signaling pathway using the BG1 cell line in the presence of 0.1 nM 17-beta-estradiol - cell viability counter screen (AID 1259241); further: nearly all actives have a fitted effect of over 40% in size", "details": "VM7Luc4E2 (BG1) viability, CellTiter-Fluor protease, 22 h, 0.1 nM estradiol agonist added; series mostly up to 92.4 µM; activity change, negative = cytotoxicity: at the top concentration", "how_it_was_run": "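CellTiter-Fluor read (30 min, 37C) on ER-alpha/ERE-luc VM7Luc4E2 cells; 22 hr compound treatment; agonist 0.1 nM E2 final; same-well multiplex.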", "values": [{"smiles": "CCCCCCCC/C=C\\CCCCCCCC(=O)OC[C@@H](O)[C@H]1OC[C@H](O)[C@H]1O", "activity change, negative = cytotoxicity": "0.211%"}, {"smiles": "COc1ccc(NS(=O)(=O)c2ccc(N)cc2)nn1", "activity change, negative = cytotoxicity": "13.8% [at 42.5 µM]"}, {"smiles": "CC(C)CCO", "activity change, negative = cytotoxicity": "1.38%"}, {"smiles": "CCS(=O)(=O)CCn1c([N+](=O)[O-])cnc1C", "activity change, negative = cytotoxicity": "-9.02% [at 42.5 µM]"}, {"smiles": "O=C(O)CCNC(=O)c1ccccc1", "activity change, negative = cytotoxicity": "2.95% [at 42.5 µM]"}, {"smiles": "COc1ccc(N=Nc2cc(C)c(N=Nc3ccc(S(=O)(=O)O)cc3)cc2OC)cc1", "Potency": "68.6 µM (active)"}, {"smiles": "CNC(=O)C(c1ccccc1)c1ccccc1", "activity change, negative = cytotoxicity": "0.343%"}, {"smiles": "CCCCCN(CCCOC)C(=O)C(CCC(=O)O)NC(=O)c1ccc(Cl)c(Cl)c1", "note": "(centres undefined)", "activity change, negative = cytotoxicity": "7.3% [at 42.5 µM]"}, {"smiles": "CCNC(=O)/C=C/c1cccc(Br)c1", "activity change, negative = cytotoxicity": "2.94% [at 42.5 µM]"}, {"smiles": "O=S(=O)(O)SSS(=O)(=O)O", "activity change, negative = cytotoxicity": "1.71%"}, {"smiles": "NS(=O)(=O)c1ccc(Cl)c(S(N)(=O)=O)c1", "activity change, negative = cytotoxicity": "7.02% [at 42.5 µM]"}, {"smiles": "COC(=O)CCC(=O)O", "activity change, negative = cytotoxicity": "1.65%"}, {"smiles": "CC(C)COC(=O)COc1ccc(Cl)cc1Cl", "activity change, negative = cytotoxicity": "1.93%"}, {"smiles": "Nc1ccc(S(=O)(=O)Nc2ccccn2)cc1", "activity change, negative = cytotoxicity": "1.71% [at 42.5 µM]"}, {"smiles": "O=C(O)Cc1cccc(-c2cc(CCCCCCc3ccc(O[C@H]4O[C@H](CO)[C@@H](O)[C@H](O)[C@@H]4O)c(-c4cccc(CC(=O)O)c4)c3)ccc2O[C@H]2O[C@H](CO)[C@@H](O)[C@H](O)[C@@H]2O)c1", "activity change, negative = cytotoxicity": "-0.713% [at 0.349 µM]"}, {"smiles": "NS(=O)(=O)c1cc2c(cc1Cl)NC(CC1CCCC1)NS2(=O)=O", "note": "(centres undefined)", "activity change, negative = cytotoxicity": "1.09% [at 42.5 µM]"}, {"smiles": "CCCCCCCCCCCCCCCCCCN(C)C", "activity change, negative = cytotoxicity": "-1.83% [at 42.5 µM]"}, {"smiles": "CC(=O)OCC(=O)[C@@]1(O)[C@H](OC(C)=O)C[C@H]2[C@@H]3CCC4=CC(=O)C=C[C@]4(C)[C@@]3(F)[C@@H](O)C[C@@]21C", "activity change, negative = cytotoxicity": "1.93% [at 42.5 µM]"}, {"smiles": "C=CCOCC(O)CCl", "note": "(centres undefined)", "activity change, negative = cytotoxicity": "-8.22%"}, {"smiles": "Nc1cc(C(=O)O)ccc1Cl", "activity change, negative = cytotoxicity": "-0.663%"}, {"smiles": "O=C(O)c1ccccc1C(=O)OCc1ccccc1", "activity change, negative = cytotoxicity": "-0.953%"}, {"smiles": "C[C@@H]1C[C@H]2[C@@H]3C[C@H](F)C4=CC(=O)C=C[C@]4(C)[C@@]3(F)[C@@H](O)C[C@]2(C)[C@@]1(O)C(=O)CO", "activity change, negative = cytotoxicity": "3.66% [at 42.5 µM]"}, {"smiles": "O=S1(=O)CCCC1", "activity change, negative = cytotoxicity": "0%"}, {"smiles": "O=c1[nH]c(=O)c2ccccc2o1", "activity change, negative = cytotoxicity": "-12.4% [at 42.5 µM]"}]}, {"experiment": "qHTS assay to identify small molecule antagonists of the androgen receptor (AR) signaling pathway using the MDA cell line in the presence of 0.5 nM R1881 - cell viability counter screen (AID 1259242); further: nearly all actives have a fitted effect of over 45% in size", "details": "MDA-kb2 viability, CellTiter-Fluor protease fluorescence, 16 h; series mostly up to 92.4 µM; viability change, negative = cytotoxic: at the top concentration", "how_it_was_run": "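Live-cell protease fluorescence, CellTiter-Fluor, 30 min at 37C. Cells: MDA-kb2, 3,000/well, preincubated 5 hr. Compounds plus 0.5 nM R1881 final, 16 hr, 37C, 0% CO2.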", "values": [{"smiles": "CCCCCCCC/C=C\\CCCCCCCC(=O)OC[C@@H](O)[C@H]1OC[C@H](O)[C@H]1O", "viability change, negative = cytotoxic": "-2.44%"}, {"smiles": "COc1ccc(NS(=O)(=O)c2ccc(N)cc2)nn1", "viability change, negative = cytotoxic": "0.487% [at 42.5 µM]"}, {"smiles": "CC(C)CCO", "viability change, negative = cytotoxic": "3.44%"}, {"smiles": "CCS(=O)(=O)CCn1c([N+](=O)[O-])cnc1C", "viability change, negative = cytotoxic": "-0.775% [at 42.5 µM]"}, {"smiles": "O=C(O)CCNC(=O)c1ccccc1", "viability change, negative = cytotoxic": "5.33% [at 42.5 µM]"}, {"smiles": "C=C[Si](C)(C)O[Si](C)(C)C=C", "viability change, negative = cytotoxic": "1.19%"}, {"smiles": "Cc1ccccc1C(=O)N1CC/C(=N\\OS(=O)(=O)O)c2ccc(Cl)cc21", "viability change, negative = cytotoxic": "0.465% [at 42.5 µM]"}, {"smiles": "COc1ccc(N=Nc2cc(C)c(N=Nc3ccc(S(=O)(=O)O)cc3)cc2OC)cc1", "Potency": "48.6 µM (active)"}, {"smiles": "CCCCCCCC[Si](OCC)(OCC)OCC", "viability change, negative = cytotoxic": "3.49%"}, {"smiles": "CNC(=O)C(c1ccccc1)c1ccccc1", "viability change, negative = cytotoxic": "0.929%"}, {"smiles": "CCCCCN(CCCOC)C(=O)C(CCC(=O)O)NC(=O)c1ccc(Cl)c(Cl)c1", "note": "(centres undefined)", "viability change, negative = cytotoxic": "0.728% [at 42.5 µM]"}, {"smiles": "CCNC(=O)/C=C/c1cccc(Br)c1", "viability change, negative = cytotoxic": "0.682% [at 42.5 µM]"}, {"smiles": "C[C@H](CCC(=O)NCC(=O)O)[C@H]1CC[C@H]2[C@@H]3[C@H](O)C[C@@H]4C[C@H](O)CC[C@]4(C)[C@H]3C[C@H](O)[C@]12C", "viability change, negative = cytotoxic": "4.48%"}, {"smiles": "NC(Cc1c[nH]c2ccccc12)C(=O)O", "note": "(centres undefined)", "viability change, negative = cytotoxic": "-2.86% [at 42.5 µM]"}, {"smiles": "O=S(=O)(O)SSS(=O)(=O)O", "viability change, negative = cytotoxic": "3.35%"}, {"smiles": "NS(=O)(=O)c1ccc(Cl)c(S(N)(=O)=O)c1", "viability change, negative = cytotoxic": "5.6% [at 42.5 µM]"}, {"smiles": "COC(=O)CCC(=O)O", "viability change, negative = cytotoxic": "5.2%"}, {"smiles": "CC(C)COC(=O)COc1ccc(Cl)cc1Cl", "viability change, negative = cytotoxic": "5.14%"}, {"smiles": "C=C(C)[C@@H]1CC[C@@H](C)C[C@@H]1O", "viability change, negative = cytotoxic": "0.337%"}, {"smiles": "Nc1ccc(S(=O)(=O)Nc2ccccn2)cc1", "viability change, negative = cytotoxic": "2.15% [at 42.5 µM]"}, {"smiles": "C=CCOC(=O)c1ccc(C(=O)OCC=C)c(C(=O)OCC=C)c1", "viability change, negative = cytotoxic": "6.96%"}, {"smiles": "O=C(O)Cc1cccc(-c2cc(CCCCCCc3ccc(O[C@H]4O[C@H](CO)[C@@H](O)[C@H](O)[C@@H]4O)c(-c4cccc(CC(=O)O)c4)c3)ccc2O[C@H]2O[C@H](CO)[C@@H](O)[C@H](O)[C@@H]2O)c1", "viability change, negative = cytotoxic": "-0.767% [at 0.349 µM]"}, {"smiles": "CCCCC(C)C(=O)O", "note": "(centres undefined)", "viability change, negative = cytotoxic": "4.16%"}, {"smiles": "NS(=O)(=O)c1cc2c(cc1Cl)NC(CC1CCCC1)NS2(=O)=O", "note": "(centres undefined)", "viability change, negative = cytotoxic": "-0.563% [at 42.5 µM]"}, {"smiles": "CCCCCCCCCCCCCCCCCCN(C)C", "viability change, negative = cytotoxic": "1.31% [at 42.5 µM]"}, {"smiles": "CC(=O)OCC(=O)[C@@]1(O)[C@H](OC(C)=O)C[C@H]2[C@@H]3CCC4=CC(=O)C=C[C@]4(C)[C@@]3(F)[C@@H](O)C[C@@]21C", "viability change, negative = cytotoxic": "0.317% [at 42.5 µM]"}, {"smiles": "C=CCOCC(O)CCl", "note": "(centres undefined)", "viability change, negative = cytotoxic": "-4.45%"}, {"smiles": "CCOC(=O)CCc1ccccc1", "viability change, negative = cytotoxic": "4.41%"}, {"smiles": "Nc1cc(C(=O)O)ccc1Cl", "viability change, negative = cytotoxic": "4.03%"}, {"smiles": "FC(F)(F)c1ccc(Cl)cc1Cl", "viability change, negative = cytotoxic": "-2.69%"}, {"smiles": "CC(C)(C)c1ccc(C=O)cc1", "viability change, negative = cytotoxic": "-1.64%"}, {"smiles": "O=C(O)c1ccccc1C(=O)OCc1ccccc1", "viability change, negative = cytotoxic": "0.781%"}, {"smiles": "C[C@@H]1C[C@H]2[C@@H]3C[C@H](F)C4=CC(=O)C=C[C@]4(C)[C@@]3(F)[C@@H](O)C[C@]2(C)[C@@]1(O)C(=O)CO", "viability change, negative = cytotoxic": "-2.8% [at 42.5 µM]"}, {"smiles": "O=S1(=O)CCCC1", "viability change, negative = cytotoxic": "1.41%"}, {"smiles": "O=c1[nH]c(=O)c2ccccc2o1", "viability change, negative = cytotoxic": "0.394% [at 42.5 µM]"}]}]}
